According to the supplement of paper PMC3334620:
In all, about 33,000 sequences were measured (“E-score (-0.5 to 0.5)”: median about -0.054, highest 2% from about 0.39 on). Shown is part of a subset that was picked to be rich in the highest values.

Biological target: Ylr278c (UniProt Q05854)
Assay: PBM E-score (8-mer binding enrichment) (E-score (-0.5 to 0.5)); higher = stronger / more preferred TF binding
Settings: protein concentration: 200 nM; construct: GST-DNA-binding domain
Procedure: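 Universal 'all 10-mer' protein binding microarrays (Agilent AMADID 015681) probed with GST-tagged S. cerevisiae TFs (full-length or DBD) made by in vitro transcription/translation (PURExpress), about 100-200 nM. Bound TF was detected with fluorescent anti-GST. Each ungapped 8-mer (which stands for itself and its reverse complement) is scored by the PBM enrichment score (E-score), a modified Wilcoxon-Mann-Whitney statistic from -0.5 to +0.5, computed with the Universal PBM Analysis Suite. Scale: above 0.35 generally sequence-specific binding.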

UniProt Q05854, sequence (Q05854 whole entry): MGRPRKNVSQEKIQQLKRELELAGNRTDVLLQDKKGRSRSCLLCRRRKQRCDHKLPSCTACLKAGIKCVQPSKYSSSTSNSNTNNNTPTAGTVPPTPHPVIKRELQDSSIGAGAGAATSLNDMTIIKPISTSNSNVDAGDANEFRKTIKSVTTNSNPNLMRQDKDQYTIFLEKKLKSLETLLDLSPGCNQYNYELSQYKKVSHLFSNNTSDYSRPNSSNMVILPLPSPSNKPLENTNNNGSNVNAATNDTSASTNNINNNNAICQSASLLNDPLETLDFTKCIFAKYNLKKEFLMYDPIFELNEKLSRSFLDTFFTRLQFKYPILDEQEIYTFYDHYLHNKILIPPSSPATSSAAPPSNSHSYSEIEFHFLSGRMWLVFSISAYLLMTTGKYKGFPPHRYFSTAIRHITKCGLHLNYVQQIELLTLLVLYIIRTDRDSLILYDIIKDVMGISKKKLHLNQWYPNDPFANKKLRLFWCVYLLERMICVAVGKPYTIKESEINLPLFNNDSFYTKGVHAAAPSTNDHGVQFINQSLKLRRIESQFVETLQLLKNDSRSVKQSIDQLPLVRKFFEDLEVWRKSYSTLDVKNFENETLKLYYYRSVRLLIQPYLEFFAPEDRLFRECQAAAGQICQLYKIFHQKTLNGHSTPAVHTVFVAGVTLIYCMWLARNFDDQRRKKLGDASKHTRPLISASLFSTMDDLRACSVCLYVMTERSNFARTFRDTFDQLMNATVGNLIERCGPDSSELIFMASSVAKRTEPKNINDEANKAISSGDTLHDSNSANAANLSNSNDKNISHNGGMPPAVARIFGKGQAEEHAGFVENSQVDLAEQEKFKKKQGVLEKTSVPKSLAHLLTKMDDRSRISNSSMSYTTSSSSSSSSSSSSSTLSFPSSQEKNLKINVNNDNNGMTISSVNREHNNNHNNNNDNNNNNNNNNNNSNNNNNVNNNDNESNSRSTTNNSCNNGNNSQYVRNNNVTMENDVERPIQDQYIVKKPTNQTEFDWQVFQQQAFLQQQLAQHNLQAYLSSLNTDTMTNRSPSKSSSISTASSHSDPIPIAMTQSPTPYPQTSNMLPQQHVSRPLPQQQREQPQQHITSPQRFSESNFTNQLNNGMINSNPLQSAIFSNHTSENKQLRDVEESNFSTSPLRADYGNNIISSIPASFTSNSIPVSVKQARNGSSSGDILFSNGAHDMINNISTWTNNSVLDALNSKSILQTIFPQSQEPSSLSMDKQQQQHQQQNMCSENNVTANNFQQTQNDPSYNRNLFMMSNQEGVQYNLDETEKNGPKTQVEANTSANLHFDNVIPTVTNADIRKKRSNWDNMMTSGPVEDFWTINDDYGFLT

In order of rising “PBM E-score” value:
1. GGGGGTTA  -0.28
2. AGTGCGAG  -0.276
3. ATAATGCA  -0.276
4. CTCAGAAA  -0.257
5. CCTACAGA  -0.256
6. AGTCTTGA  -0.247
7. CAGGCTAA  -0.247
8. ACGTAGAC  -0.244
9. ATACCTTG  -0.236
10. ACGACAGA  -0.232
11. TCCTTGAA  -0.227
12. CTGGAGAC  -0.222
13. ACCCAAGT  -0.215
14. CATTCCTA  -0.212
15. GCGTCTTA  -0.209
16. TGGGAGAA  -0.208
17. CAGGAGAG  -0.205
18. CCCAGGAG  -0.188
19. CGCCTAAA  -0.186
20. GTACTAGA  -0.178
21. TATTCCAA  -0.177
22. ACGCGAGA  -0.171
23. AGGGGTTA  -0.171
24. CTCTCTTA  -0.169
25. ACGAGTCG  -0.159
26. AGTGGTGG  -0.158
27. CATTCAAG  -0.154
28. GCTGTCTA  -0.154
29. GTCAGATA  -0.151
30. TACTGCTA  -0.151
31. CTGAGAAG  -0.149
32. CCAGACGA  -0.149
33. AAATCTTA  -0.149
34. CTGGAGAA  -0.141
35. ATCATGAT  -0.14
36. AGGGAGCG  -0.14
37. CATAGGAG  -0.136
38. TAGGAGAA  -0.134
39. AATTCTCA  -0.13
40. CATCCATA  -0.123
41. ACTGTTCA  -0.122
42. AGGAGTCA  -0.121
43. CTAAAGAC  -0.12
44. GATTCCAA  -0.116
45. AGCTAGTA  -0.114
46. GACTATGA  -0.11
47. AAAGCACA  -0.103
48. AACCTAGG  -0.102
49. ACCCTTAT  -0.098
50. CACCATCA  -0.0978
51. GTGGAGAA  -0.0956
52. GGGATGCA  -0.0857
53. GCTAGATA  -0.085
54. TAAGAGTA  -0.0846
55. AGAAGTCA  -0.0826
56. ACTAGCGA  -0.0813
57. GTAAAGAA  -0.0759
58. ATGGAGCG  -0.0671
59. AATTTCGT  -0.0607
60. ACGATGCA  -0.0494
61. ATAAGTTG  -0.0479
62. ATGGATGC  -0.0459
63. GAAGACAA  -0.0383
64. GCCCTTCC  -0.0379
65. GCATACCC  -0.0377
66. AATTCAAT  -0.026
67. AAGGAGAA  -0.0157
68. CAGTGTTC  -0.0124
69. AGCCGCAC  -0.0107
70. GGGAGTCA  -0.00639
71. CAGGAGCG  -0.00543
72. CCAGAGCG  -0.00204
73. GAGGGGTA  -2e-05
74. TTCGAAAA  0.0013
75. AATCCACG  0.0023
76. AAATATCT  0.00279
77. CAAGCAGG  0.00606
78. AGGGCCCA  0.00775
79. AGGGGTTC  0.0104
80. CGAGATCA  0.013
81. GCACCGTA  0.0145
82. GAAGCCAA  0.0199
83. CGCCTCGC  0.0203
84. TCACCGCA  0.0213
85. AGGACGTC  0.0253
86. GATTCCCA  0.0255
87. CAGGAGAA  0.0274
88. AAGCGCAA  0.0312
89. CACCGAGA  0.034
90. CTTGCAAA  0.034
91. GCGCAGCC  0.0388
92. AGAAATCG  0.0562
93. GTTTCTGA  0.0572
94. CTGAAATC  0.0679
95. AACCGGGC  0.0679
96. TACGGTCA  0.0722
97. GCAACAGA  0.0725
98. GGCAGCGA  0.0771
99. GAGTCGCC  0.0773
100. GCGCAGTA  0.0804
101. ACAAAAGG  0.0804
102. CAGAGTCC  0.0837
103. GGGAAATA  0.0851
104. AGGAAATA  0.0859
105. AACTTATA  0.0873
106. GAGTTCCC  0.0904
107. CGGGCCCA  0.091
108. GGGGAGAA  0.0935
109. CGGGAGCA  0.108
110. AAGGCCCG  0.128
111. AGGAGTCC  0.13
112. CAACACTC  0.133
113. TATTCCCA  0.138
114. AAGGCCGT  0.142
115. ATGGAGAA  0.148
116. AGGGCCCG  0.152
117. CGGGTAAA  0.156
118. CAGGCCGG  0.176
119. AGGAAATC  0.178
120. TCACCGAA  0.178
121. ATTTCTGC  0.184
122. AAGGCCGC  0.188
123. CATTCTCC  0.191
124. CACCGACC  0.192
125. CCGCTTTC  0.211
126. CTCGGATA  0.215
127. GCCCGACA  0.216
128. CCGCTTGC  0.217
129. CCCCGAGC  0.219
130. ATCCGACC  0.234
131. GGCCGACA  0.248
132. AACGGACC  0.251
133. AGCGGACC  0.252
134. AGAACGGA  0.256
135. ACCGATCG  0.26
136. CTCACGGA  0.264
137. GCACCGGC  0.264
138. ATCCGAGC  0.266
139. GGCCGAGA  0.272
140. ATCCGAGG  0.274
141. CTGCGGGC  0.276
142. GAGTCTCC  0.291
143. AGCGGACA  0.294
144. CCACCGGC  0.295
145. ATCCGAGA  0.299
146. CCCCGACA  0.301
147. CGGGAGAC  0.302
148. CGCCGAGA  0.304
149. CACCGGGC  0.304
150. CGAACGGA  0.312
151. AACCGGGG  0.321
152. ACACCGGT  0.324
153. ATCGGTCC  0.325
154. ATCGGATG  0.329
155. CCACCGGG  0.329
156. ATCCGGGA  0.332
157. ACGGAGAG  0.336
158. CCGGGTTC  0.337
159. ACCACGGA  0.341
160. ACGGAGCA  0.344
161. ACACCGGC  0.355
162. ATCGGACG  0.357
163. CCCGGGGA  0.358
164. CCCACGGA  0.359
165. CTCGGACC  0.365
166. ATCACGGA  0.365
167. CGGAAAAC  0.373
168. CGGAAAAG  0.373
169. GCGGAGCA  0.376
170. GTCCGGGA  0.38
171. ATCCGACA  0.382
172. CATTCCGG  0.384
173. ACGGAGCC  0.385
174. CGCGGACC  0.386
175. GTCGGACA  0.386
176. CATTCCGA  0.391
177. ATCGGATA  0.393
178. GTCCGACA  0.393
179. TCACCGGA  0.394
180. ACGGAGCT  0.395
181. ACGGAGCG  0.396
182. CGGGCCCG  0.398
183. GGAACGGA  0.398
184. AAGGCCGA  0.4
185. GTCACGGA  0.401
186. CGGGGTTC  0.401
187. ATCCGGGC  0.406
188. TCCACGGA  0.406
189. AATTCTCC  0.407
190. CGGAAATC  0.41
191. ATCGGACC  0.412
192. GATTCCGA  0.413
193. GGCGGACC  0.413
194. ATCCGGGG  0.414
195. GTCCGAGA  0.416
196. ACACCGGA  0.416
197. ATCGGACA  0.419
198. GCACCGGA  0.429
199. ACGGAGAA  0.434
200. AAGGCCGG  0.434
201. CTCGGACA  0.435
202. GCGGAGAA  0.436
203. CGGGGTTA  0.437
204. CTCCGACA  0.438
205. CTCCGAGC  0.439
206. CCGGAGAC  0.444
207. CGGAAAAA  0.446
208. CTCCGGGC  0.448
209. CGGAAATA  0.451
210. CTCCGAGA  0.452
211. TATTCCGA  0.453
212. CCACCGGA  0.455
213. CCGGAGAG  0.456
214. CGGAGTCA  0.457
215. CTCCGACC  0.458
216. CCGGAGCG  0.458
217. CGGAGTCC  0.464
218. TCGGAGAA  0.465
219. CTCCGGGA  0.468
220. CCGGAGCA  0.473
221. CCGGAGAA  0.489
